# miR122 inh: miR-122 sensor activation; Huh7 psiCHECK-miR122 Renilla luciferase sensor, 48 h; activation, % at 12.5 µM; actives 0.14% (n = 340,000); AID 623901;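 active means mean activation of 30% or more, with every replicate also reaching 30%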;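 further: 0% = median of neutral control wells and 100% = median of positive control wells; higher luciferase signal means stronger suppression of miR-122 activity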
# Numbers without * were called inactive. Shown is part of a subset that was picked to be rich in hits.
SMILES,miR122 inh
O=[N+]([O-])c1ccc(O)c(/C=N/Nc2ccc(Cl)nn2)c1,46*
CCCC#Cc1cnc2c(c1)C(=O)N([C@H](C)CO)C[C@H](C)[C@H](CN(C)Cc1cccnc1)O2,-2
C[C@@H](O)C#Cc1ccc2c(c1)O[C@H](CN(C)C(=O)c1ccncc1)[C@@H](C)CN([C@@H](C)CO)S2(=O)=O,-10
C[C@H](CO)N1C[C@H](C)[C@@H](CN(C)C(=O)c2ccccc2)Oc2cc(-c3cccc(C#N)c3)ccc2S1(=O)=O,-9
C[C@H](O)C#Cc1ccc2c(c1)O[C@@H](CN(C)Cc1cccnc1)[C@@H](C)CN([C@@H](C)CO)S2(=O)=O,-2
COc1cccc(-c2ccc3c(c2)O[C@H](CN(C)C(=O)C2CCOCC2)[C@H](C)CN([C@@H](C)CO)S3(=O)=O)c1,39*
C[C@@H]1CN([C@@H](C)CO)C(=O)c2cc(/C=C/c3ccccc3)cnc2O[C@@H]1CN(C)C(=O)c1cccnc1,3
C[C@H]1CN([C@@H](C)CO)S(=O)(=O)c2ccc(Br)cc2O[C@@H]1CN(C)C(=O)Nc1ccc2c(c1)OCO2,-1
COc1ccc(C#Cc2ccc3c(c2)O[C@H](CN(C)C)[C@@H](C)CN([C@@H](C)CO)S3(=O)=O)cc1,-11
C[C@@H]1CN([C@@H](C)CO)C(=O)c2cc(-c3ccccc3)cnc2O[C@H]1CN(C)C(=O)Nc1ccc2c(c1)OCO2,-8
CCNc1nc(N)nc(Oc2ccc(OCCOc3ccccc3)nn2)n1,-151
COc1ccccc1C#Cc1ccc2c(c1)O[C@@H](CN(C)Cc1cncnc1)[C@@H](C)CN([C@@H](C)CO)S2(=O)=O,4
COCC#Cc1ccc2c(c1)O[C@@H](CN(C)C(=O)C1CCCCC1)[C@H](C)CN([C@@H](C)CO)S2(=O)=O,-10
CCCNC(=O)Nc1ccc2c(c1)OC[C@@H](C)N(C)C[C@H](C)[C@H](OC)CN(C)C2=O,0
C[C@@H]1CN([C@@H](C)CO)C(=O)c2cc(/C=C/c3ccccc3)cnc2O[C@@H]1CN(C)C(=O)Nc1ccccc1F,1
C[C@@H]1CN([C@@H](C)CO)S(=O)(=O)c2ccc(-c3ccccc3)cc2O[C@H]1CN(C)Cc1ccccc1C(=O)O,-5
CCCNC(=O)C[C@@H]1CC[C@H]2[C@H](COc3ccc(NC(=O)Nc4ccccc4F)cc3C(=O)N2C)O1,-100
COc1cc(Cl)cc(/C=N\NC(=O)c2ccc3c(c2)OCO3)c1O,41*
C[C@H](CO)N1C[C@H](C)[C@H](CN(C)C(=O)C2CC2)Oc2cc(-c3ccncc3)ccc2S1(=O)=O,5
C[C@H](CO)N1C[C@H](C)[C@@H](CN(C)C(=O)NC2CCCCC2)Oc2ncc(-c3ccccc3F)cc2C1=O,-20
CCC(=O)N(C)C[C@H]1Oc2cc(C#Cc3ccccc3)ccc2S(=O)(=O)N([C@H](C)CO)C[C@H]1C,56*
CCCC(=O)OCCNc1cc(Sc2nccn2C)c2nonc2c1[N+](=O)[O-],62*
C[C@H](CO)N1C[C@H](C)[C@H](CN(C)C(=O)c2ccccc2F)Oc2ncc(-c3ccncc3)cc2C1=O,8
CCCNC(=O)N1C[C@@H](C)[C@H](OC)CN(C)C(=O)c2cc(NS(=O)(=O)CC)ccc2OC[C@@H]1C,1
CCCNC(=O)N(C)C[C@H]1Oc2ncc(C#C[C@@H](C)O)cc2C(=O)N([C@H](C)CO)C[C@@H]1C,-1
SMILES,miR122 inh
C[C@@H]1CN([C@@H](C)CO)C(=O)c2cc(/C=C/c3ccccc3)cnc2O[C@@H]1CN(C)C(=O)C1CCC1,-2
C[C@@H]1CN([C@@H](C)CO)S(=O)(=O)c2ccc(-c3ccccc3)cc2O[C@@H]1CN(C)Cc1cncnc1,1
COCC(=O)Nc1ccc2c(c1)C(=O)N(C)[C@@H]1CC[C@H](CC(=O)N3CCc4ccccc4C3)O[C@H]1CO2,37*
COCC(=O)N(C)C[C@H]1Oc2cc(-c3cccc(F)c3)ccc2S(=O)(=O)N([C@H](C)CO)C[C@@H]1C,-9
CCCCCCCCCn1c2c(c(=N)c3c1CCC3)CCC2,47*
CCCNC(=O)N(C)C[C@@H]1Oc2cc(C#Cc3cccc(F)c3)ccc2S(=O)(=O)N([C@H](C)CO)C[C@H]1C,-4
CCN(C[C@@H]1[C@@H](c2ccccc2)[C@@H](CO)N1C(=O)COC)S(C)(=O)=O,-92
O=C(Nc1ccc(S(=O)(=O)NCC2CCCO2)cc1)c1cccc(F)c1 (stereo not drawn),-91
COc1cccc(C#Cc2ccc3c(c2)O[C@H](CN(C)C(C)=O)[C@@H](C)CN([C@H](C)CO)S3(=O)=O)c1,-13
C[C@@H]1CN([C@@H](C)CO)C(=O)c2cc(NC(=O)Nc3cccc4ccccc34)ccc2O[C@@H](C)CCCCO[C@@H]1CN(C)CC1CCCCC1,34*
C[C@@H]1CN([C@H](C)CO)S(=O)(=O)c2ccc(C#CC3(O)CCCC3)cc2O[C@@H]1CN(C)C(=O)Nc1ccc(F)cc1,-63
CCC(=O)N(C)C[C@H]1Oc2cc(-c3cccc(C#N)c3)ccc2S(=O)(=O)N([C@H](C)CO)C[C@H]1C,9

# High-throughput results (PubChem BioAssay)
